Data reported in PubChem BioAssay AID1053115 (Broad Institute, 2014).
Measured potencies and affinities stand elsewhere. The source made the active and inactive calls.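 The calls were made as follows: active = cytotoxic compounds whose fitted half-maximal concentration is at most twice the top valid tested dose; inconclusive = flat curve showing 30 to 70% signal loss, or poor fit; inactive = the rest.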

Experiment: viability loss in A549 lung cells – cell-based, 24 h, CellTiter-Glo luminescence, cherry-picks, cytotoxicity control, dose response (AID 1053115)

| Compound | outcome |
| --- | --- |
| C[C@H](CO)N1C[C@H](C)[C@H](CN(C)Cc2ccccc2)Oc2cc(C#C[C@@H](C)O)ccc2S1(=O)=O | inactive |
| CN(C)C(=O)c1ccc(-c2cccc(-c3nc(C(=O)NC4CCCC4)cc4c3[C@H](CCO)N([S@@](=O)C(C)(C)C)C4)c2)cc1 | inactive |
| CCCNC(=O)c1cc2c(c(-c3cccc(-c4cccc(F)c4)c3)n1)[C@H](CCO)N([S@@](=O)C(C)(C)C)C2 | inactive |
| C[C@@H]1CN([C@H](C)CO)C(=O)c2cccc(NC(=O)Nc3ccc(F)cc3)c2O[C@@H]1CN(C)S(=O)(=O)c1ccc(Cl)cc1 | inactive |
| OC[C@H]1Nc2ccc(-c3cccc(F)c3)cc2[C@@H]2[C@H]1CCN2Cc1ccc(F)cc1 | inactive |
| N#Cc1ccc(-c2ccc3c(c2)[C@@H]2[C@@H](CCN2C(=O)C2CCCCC2)[C@@H](CO)N3)cc1 | inactive |
| CCCNC(=O)C[C@H]1CC[C@@H]2[C@@H](COc3ccc(NC(=O)CCC)cc3C(=O)N2C)O1 | inactive |
| C[C@@H]1CN([C@@H](C)CO)C(=O)Cc2cc(NC(=O)C3CCCCC3)ccc2O[C@H]1CN(C)C(=O)Nc1ccccc1 | inactive |
| C[C@@H](O)C#Cc1ccc2c(c1)O[C@H](CN(C)Cc1ccccc1)[C@@H](C)CN([C@@H](C)CO)S2(=O)=O | inactive |
| C[C@H](O)C#Cc1ccc2c(c1)O[C@@H](CN(C)Cc1ccccc1)[C@H](C)CN([C@@H](C)CO)S2(=O)=O | inactive |
| C[C@@H]1CN([C@@H](C)CO)S(=O)(=O)c2ccc(C#C[C@@H](C)O)cc2O[C@@H]1CN(C)Cc1ccc(-c2ccccc2)cc1 | inactive |
| COc1ccccc1CN1CC[C@@H]2[C@@H](CO)Nc3ccc(-c4ccc(C(=O)N(C)C)cc4)cc3[C@@H]21 | inactive |
| C[C@H](O)C#Cc1ccc2c(c1)O[C@@H](CN(C)Cc1ccccc1)[C@H](C)CN([C@H](C)CO)S2(=O)=O | inactive |
| CN1c2ccc(C#Cc3cccnc3)cc2[C@@H]2[C@@H](CCN2C(=O)C2CCCCC2)[C@H]1CO | inactive |
| CN1c2ccc(C#Cc3cccnc3)cc2[C@@H]2[C@@H](CCN2C(=O)C2CCC2)[C@@H]1CO | inactive |
| COc1ccccc1CN1CC[C@H]2[C@H](CO)Nc3ccc(-c4ccc(C(=O)N(C)C)cc4)cc3[C@H]21 | inactive |
| C[C@@H]1CN([C@@H](C)CO)S(=O)(=O)c2ccc(C#C[C@@H](C)O)cc2O[C@H]1CN(C)Cc1ccccc1 | inactive |
| C[C@H](O)C#Cc1ccc2c(c1)O[C@H](CN(C)Cc1ccc(-c3ccccc3)cc1)[C@H](C)CN([C@@H](C)CO)S2(=O)=O | inactive |
| C[C@H](O)C#Cc1ccc2c(c1)O[C@H](CN(C)Cc1ccc(-c3ccccc3)cc1)[C@H](C)CN([C@H](C)CO)S2(=O)=O | inactive |
| C[C@H](O)C#Cc1ccc2c(c1)O[C@@H](CN(C)Cc1ccccc1)[C@@H](C)CN([C@H](C)CO)S2(=O)=O | inactive |
| C[C@H](O)C#Cc1ccc2c(c1)O[C@H](CN(C)Cc1ccccc1)[C@H](C)CN([C@H](C)CO)S2(=O)=O | inactive |
| CN(C)C(=O)c1ccc(-c2cccc(-c3nc(C(=O)NC4CCCCC4)cc4c3[C@@H](CCO)N([S@](=O)C(C)(C)C)C4)c2)cc1 | inactive |
